Screening data deposited in PubChem BioAssay by National Center for Advancing Translational Sciences (NCATS).
Shiga toxin inh = Shiga toxin inhibition; Vero cells, Shiga toxin protein synthesis inhibition reporter; 9.2% of 290,000 active; inhibition, % at 38.7 µM; AID 2315; in the data active = inhibition mostly above about 28%, no sharp cut-off; inactive = mostly below about 43%; note: 0% is about no effect
Cycloheximide cs = counter-screen for Shiga toxin inhibitors: cycloheximide protein synthesis inhibition; cell reporter, cycloheximide protein synthesis inhibition counterscreen; max response, %; 12% of 300,000 active; AID 2314; in the data active = max response mostly above about 13%, no sharp cut-off; inactive = mostly below about 14%; note: read at 38.3 µM for the half of the compounds with a filed dose; 0% is about no effect
Pf growth 96h = inhibits malaria parasite growth, 96 h | P. falciparum luciferase reporter growth, 96 h | Potency, µM (doses to about 28.7 µM), inactives show top-dose activity change, negative = inhibition, hits mostly inhibitors | 6.9% of 320,000 active; note: potency is the fitted concentration of half-maximal effect; % is set by controls: 0 for no effect and ±100 for the full control effect
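Two-generation exposure (96 h) targets delayed-death phenotype. Reporter parasites carrying integrated firefly luciferase, in red cells at 2% hematocrit and 0.05% parasitemia final, kept at 37 C, 5% CO2; luminescence loss indicates inhibition.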
Pf growth 48h = inhibits P. falciparum growth in the first generation, 48 h | Potency, µM (doses to about 28.7 µM), inactives show at the highest dose activity change, negative = inhibition, most hits filed as inhibitors | 5.9% of 310,000 active | P. falciparum luciferase growth in erythrocytes, 48 h; note: potency is the fitted concentration of half-maximal effect; % is set by controls: 0 for no effect and ±100 for the full control effect
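Luciferase-expressing parasites in RBCs, 2% Hct / 0.1% parasitemia final; RPMI 1640 + 0.5% Albumax; 37 C, 5% CO2, one generation; luminescence read-out, lower signal = inhibition.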
SARS PLP yeast = SARS-CoV PLP inhibition in yeast. S. cerevisiae expressing SARS-CoV PLpro, growth rescue. Potency, µM (highest dose often 32.9 µM), for the others: at the top dose activity, positive = growth rescue, actives largely listed as activators. 0.19% of 330,000 active. AID 485353; calls by dose curve; note: potency is the fitted concentration of half-maximal effect; 0% is about no effect; nearly all actives have a fitted effect of over 55% in size
AMA1 RON2 block = inhibitors of Plasmodium falciparum AMA1-RON2 interaction; AlphaScreen AMA1-biotinylated RON2 peptide binding; Potency, µM (titrated, usually from 58.2 µM), without a hit: at the highest dose activity change, negative = inhibition, actives largely listed as inhibitors; 0.2% of 360,000 active;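 note: potency is the fitted concentration of half-maximal effect; 0% = vehicle wells and -100% = peptide control; nearly all actives have a fitted effect of over 45% in size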
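AMA1 (3D7) with his tag at 25 nM final met compounds first, then biotinylated RON2 peptide at 25 nM; detection used donor plus acceptor beads, 10 µg/mL apiece, read by AlphaScreen after 30 min at room temperature.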
* hit, by the source's call; ? = inconclusive; . = not tested or not shown; + = active, no number; [ ] = another dose, or the depositor's remark. In the library only some 19% were active in any assay of this set; here they are far more common. Unless noted, calls come from the whole dose curve; as a rule, active = well fitted curve in the direction sought with a large enough effect; inconclusive = small, poorly fitted or top-dose-only effect, or another doubt; inactive = no such curve, though single readings can be large; an effect the other way counts as inactive or inconclusive.

SMILES	Shiga toxin inh	Cycloheximide cs	Pf growth 96h	Pf growth 48h	SARS PLP yeast	AMA1 RON2 block
NC(=O)c1ncn(C2OC(CO)C(O)C2O)n1 (stereo not drawn)	.	.	12µM*	?	.	.
Fc1ccccc1NC(=S)NCc1ccc2c(c1)OCO2	23	9	?	9%	-23%	1%
COc1ccc(CCN2C(=O)CC(NNc3ccc([N+](=O)[O-])cc3)C2=O)cc1OC (stereo not drawn)	-17	6	0%	?	-1%	0%
COC(=O)C1=C(c2ccc3ccccc3c2)C[C@@H]2CC[C@H]1N2C(=O)N1CCCC1	.	.	?	9.3µM*	1%	14%
COc1cccc(/C=N/NC(=O)CSCC(=O)Nc2ccccc2)c1O	-23	-4	?	?	10%	48%
CCOC(=O)[C@]12CCCC=C1N(CCc1ccc(OC)c(OC)c1)C(=O)[C@H](CC(=O)NCc1ccc(C)o1)C2	.	.	.	.	.	-11%
CCOC(=O)c1c(-c2ccccc2)csc1NC(=O)c1cc2ccccc2oc1=O	-3	-4	13µM*	12%	-7%	1%
Cn1cnc(S(=O)(=O)N2CCCCC2c2cc(C(=O)Nc3ccccc3Cl)no2)c1 (stereo not drawn)	.	.	.	.	.	6%
COc1cccc(NC(=O)N2CCOCC2)c1	-3	-5	7%	20%	3%	4%
CSCC[C@H](N)C(=O)N[C@@H](CO)C(=O)N[C@@H](CCCN=C(N)N)C(=O)N1CCC[C@H]1C(=O)N[C@@H](C)C(=O)N[C@@H](CS)C(=O)N1CCC[C@H]1C(=O)N[C@@H](CC(N)=O)C(=O)N[C@@H](CC(=O)O)C(=O)N[C@@H](CCCCN)C(=O)N[C@@H](Cc1ccc(O)cc1)C(=O)N[C@@H](CCC(=O)O)C(=O)O	-6	-6	.	.	.	.
CC(C)(C)OC(=O)C[C@@H]1C/C=C\C[C@@H](CC(=O)N[C@H](CO)Cc2ccccc2)C(=O)NC[C@H](c2ccccc2)OC1=O	.	.	.	.	-3%	8%
COC(=O)c1cc2sc(Cl)cc2n1Cc1nc(-c2ccccc2)oc1C	-15	-1	8.3µM*	.	-2%	-5%
C=CCn1c(SCC(=O)NCC2CCCO2)nnc1-c1ccccc1 (stereo not drawn)	-9	1	16%	-7%	-1%	-3%
O=C(COc1cccnc1[N+](=O)[O-])c1c[nH]c2ccccc12	26	20*	16%	6%	-1%	1%
CC(=O)Nc1ccc(Nc2nnc(-c3ccc(C)c(S(N)(=O)=O)c3)c3ccccc23)cc1	-4	-5	-2%	?	1%	25%
CCCc1nnc(NC(=O)CCC(=O)Nc2ccc(Cl)cc2)s1	-1	0	-6%	18%	9%	-1%
OC[C@@H]1OC(O)[C@H](O)[C@H](O)[C@H]1O (stereo partly drawn)	-14	2	.	.	.	.
O=C(NCc1ccc2c(c1)OCO2)C1CCCN1S(=O)(=O)c1ccc(F)cc1 (stereo not drawn)	-4	-2	34%	2.3µM*	3%	0%
COc1ccc(N2Cc3cccc(C(=O)NC(C)CCc4ccco4)c3C2=O)cc1 (stereo not drawn)	15	0	12µM*	.	-11%	-10%
CCn1c(=O)cc(OCC(=O)NCCCN2CC(C)CC(C)C2)c2ccccc21 (stereo not drawn)	11	1	-5%	-29%	0%	10%
COc1ccc(-c2cc3nc4n(c(=O)c3s2)CCCCC4)cc1	78*	49*	196%	320%	0%	-4%
CN(c1ccccc1)S(=O)(=O)c1cccc(C(=O)Nc2nn[nH]n2)c1	7	-2	27%	33%	1%	49%
O=[N+]([O-])c1cccc(-c2ccc(C(=S)N3CCOCC3)o2)c1	72*	39*	?	186%	0%	?
CCOc1ccc(-n2nnnc2-c2nc3ccccc3s2)cc1	138*	60*	?	2%	12%	-11%
CCN(CC)S(=O)(=O)c1ccc(N2CCOCC2)c(NS(=O)(=O)c2ccc(C)cc2)c1	-4	-2	5.9µM*	?	8%	0%
SMILES	Shiga toxin inh	Cycloheximide cs	Pf growth 96h	Pf growth 48h	SARS PLP yeast	AMA1 RON2 block
CCc1ccc(C(=O)NNc2ccc(F)cc2)cc1	41*	14	33%	45%	-2%	?
CCc1nonc1NC(=O)c1oc2ccc(C)cc2c1C	45*	36*	?	67%	-1%	0%
O=c1c2c(-c3ccccc3)csc2nc2c3ccccc3c(NCCN3CCOCC3)nn12	-28	-8	1.2µM*	3.3µM*	18%	-13%
C#CCOCCOCCOCCNc1nc(N2CCN(C(=O)Cn3cc(CCCCN)nn3)CC2)nc(N2CCN(C(=O)[C@H](C)n3cc(CCCN=C(N)N)nn3)CC2)n1	-12	-4	0.12µM*	-8%	-9%	.
Cc1nnc(N2C(=O)C(O)=C(C(=O)c3ccco3)C2c2ccc(F)cc2)s1 (stereo not drawn)	-5	-2	?	-4%	7%	8%
O=C(CSc1ccccc1C(=O)O)NCc1ccccc1	-7	-3	0%	24%	0%	-2%
CCCC(=O)N1CCC1(C)C(=O)Nc1cccc(F)c1 (stereo not drawn)	.	.	.	.	.	11%
COCCNC(=O)c1cccc(OC2CCN(Cc3ccc(F)c(OC)c3)CC2)c1	1	2	?	4%	?	-9%
Cc1ccc2nc3sc(C(=O)Nc4c(C)[nH]c(=O)[nH]c4=O)c(N)c3cc2c1	24	31*	8.3µM*	35%	6%	26%
Cc1cc(/C=C2\SC(=S)NC2=O)c(C)n1-c1cccc(O)c1	64*	41*	266%	182%	-7%	61%
COC(=O)c1cc(OC)c(OC)cc1NC(=O)c1ccc(C)o1	-15	6	5.2µM*	.	20%	-4%
Cc1[nH]c(=O)[nH]c(=O)c1NC(=O)c1sc2nc3c(C)cccc3cc2c1N	-3	-4	4.7µM*	10%	-2%	-12%
Cc1cc(C(=O)Nc2nnc(C(F)(F)F)s2)cs1	9	18*	59%	36%	-2%	15%
Cc1ccccc1NC(=O)C1CCN(S(=O)(=O)c2cccc3nonc23)CC1	1	-4	-24%	-6%	1%	-4%
COc1ccc(C(=O)NCCN2CCCC2)cc1[N+](=O)[O-]	-41	-2	2.6µM*	?	-3%	2%
O=C(N/N=C/c1ccccc1)c1n[nH]c2c1CCCC2	76*	27*	22%	255%	-1%	5%
CCC(C(=O)NCc1ccncc1)c1ccccc1 (stereo not drawn)	-15	1	10µM*	21%	0%	-4%
CCc1ccccc1Oc1nc(NCCOC)nc2cc(-c3ccccc3)sc12	.	.	.	.	.	-3%
Cc1cc(Nc2ccccc2)nc(N2CCN(C(=O)c3ccc4c(c3)OCO4)CC2)n1	.	.	33%	2%	.	-19%
CN(C(=O)CCc1nc(-c2ccccc2F)no1)c1ccccc1	98*	41*	-30%	?	-5%	-9%
N/C(=N\OC(=O)COc1ccccc1)c1ccccn1	66*	34*	53%	143%	-20%	3%
Cc1cc(C(=O)Cn2nc(C(=O)O)c3ccccc3c2=O)c(C)n1-c1ccc(F)cc1	155*	49*	126%	27%	0%	3%[11.6 µM]
COc1ccccc1-c1nnc(NC(=O)C(C)Sc2nncn2C)s1 (stereo not drawn)	18	15	-4%	22%	-4%	3%
